Measured values taken from PubChem BioAssay AID651706 (NMMLSC, 2012).
Hit rate of the full screen: of about 2,300 compounds, about 55 (2%) were called active.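 Rule for the calls: active = share of green or green-and-red cells above 9 and 9% in run 1 or 4 and 3% in run 2; inactive = the rest, inconclusive results apart.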 These entries were drawn from the full list.

Experiment: differentiation of ER-HoxA9 arrested myeloid cells – cell-based, GFP/Mac1 flow cytometry, cherry pick 01, confirmation (AID 651706);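 for differentiation response: plate controls were double positive share in DMSO wells for no effect and share in positive control wells for full effect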;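 for double positive cells: share of live cells carrying both lysozyme GFP and MAC1 staining after four days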
Details: ER-HoxA9 myeloid progenitors, stronger effect = higher value; differentiation response: GFP/Mac1 double-positive flow; double positive cells: measured here: percent double positive cells

SMILES | differentiation response | double positive cells [%]
CC(=O)Nc1ccc(S(=O)(=O)Nc2ccc(N3CCCCC3)cc2)cc1 | 0% (inactive) | 0
COc1cc(N=Cc2c(O)[nH]c3ccccc23)cc(OC)c1OC | 0% (inactive) | 0
COc1ccc(C2CC(c3cccc(OC)c3)=NN2c2ccc(S(N)(=O)=O)cc2)cc1 (stereo not given) | 2.25% (inactive) | 1.4
O=C(NCCN=C1NS(=O)(=O)c2ccccc21)c1ccc(S(=O)(=O)N2CCOCC2)cc1 | 1.35% (inactive) | 1.3
CC(C)C(=O)N1CCN(c2nc(-c3ccccc3)c3c(c2C#N)CC(C)(C)OC3)CC1 | 1.8% (inactive) | 1.6
CC#CC[N+](C)(C)CCCCCC | 5.9% (inactive) | 3.9
N#C/C(=C/c1ccc(N2CCCCC2)o1)C(=O)NCCc1c[nH]c2ccccc12 | 78.8% (inactive) | 5.25
Cc1nc(C)c(-c2nnc(-c3cccc(S(=O)(=O)N(C)C)c3)o2)cc1C(=O)NN | 4.1% (inactive) | 1.3
Cc1nn(-c2ncccn2)c2c1C(=O)CC(C)(C)C2Br (stereo not given) | 1% (inactive) | 0.85
CCOC(=O)C(C(=O)OCC)C(C#N)c1ccccc1 (stereo not given) | 1% (inactive) | 0.7
CCCC(=O)Nc1c(O)c2ccccc2[nH]c1=O | 1.45% (inactive) | 1.1
Clc1ccc(-c2nnc(SCc3nc4ccccc4s3)o2)cc1 | 1.05% (inactive) | 1
COc1ccc(N(CC(=O)NC2CCCCCCC2)S(=O)(=O)c2c(C)nn(C)c2C)cc1 | 1.75% (inactive) | 0.95
COc1ccc(S(=O)(=O)N2CCC(C(=O)N3CCc4ccccc4C3)CC2)cc1OC | 1% (inactive) | 1
COc1ccc(-c2nnc(SCC(=O)c3cccs3)o2)c(OC)c1 | 4.75% (inactive) | 1.2
CCOC(=O)c1c(-c2cccc(C)c2)csc1NC(=O)c1c(-c2ccccc2)noc1C | 0.75% (inactive) | 0.25
COc1cc(/C=C(\C#N)c2nc3ccccc3[nH]2)ccc1O | 20.1% (inactive) | 1.25
CNc1nc(=O)n(C2CCCO2)cc1C (stereo not given) | 2.7% (inactive) | 1.3
Cc1cc(NC(=O)CSc2nc(C(C)C)nc3sc4c(c23)CCC(C)C4)no1 (stereo not given) | 1.5% (inactive) | 1.25
CN1CCC(CN)(N2CCN(c3ccccc3)CC2)CC1 | 1.95% (inactive) | 1.25
COc1ccccc1CNC(=O)c1cc(-c2cc(Cl)ccc2C)n[nH]1 | 0.15% (inactive) | 0
C/C(=C\c1ccccc1)C1NC(=O)c2c(sc3c2CCCC3)N1 (stereo not given) | 1.1% (inactive) | 0.75
O=C(CN(c1ccccc1)S(=O)(=O)c1ccc(Cl)cc1)Nc1ccccc1C(=O)N1CCCC1 | 2.2% (inactive) | 1.4
CC(C)c1nc2ccc(C(=O)O)cc2[nH]1 | 1.95% (inactive) | 1.8
CCC1CCCCN1CCCNC(=O)Cn1nc(-c2ccccc2)ccc1=O (stereo not given) | 3.1% (inactive) | 2.25
O=C1c2ccccc2C(=O)N1Cc1cc(-c2ccccc2Cl)no1 | 2.85% (inactive) | 1.25
Cc1cccc(-n2c(SCC(=O)Nc3cccc(S(=O)(=O)NC4=NCCCCC4)c3)nc3ccccc3c2=O)c1C | 17.3% (inactive) | 0.7

SMILES | differentiation response | double positive cells [%]
CCc1noc(C)c1C(=O)Nc1nc(-c2ccccc2)cs1 | 1.4% (inactive) | 1
CC1=C(C(N)=O)C(c2ccc3c(c2)OCO3)n2nc(-c3cccc(C)c3)nc2N1 (stereo not given) | 4.8% (inactive) | 5.05
O=S(=O)(NCc1cccnc1)c1ccc(Cl)nc1 | 1.35% (inactive) | 1.1
O=C(Nc1ccccc1N1CCN(c2ccccc2)CC1)c1cccc(F)c1 | 0.9% (inactive) | 0.65
CC1CCCC(NC(=O)CN2CCN(Cc3ccc(Cl)cc3)C2=O)C1C (stereo not given) | 4.75% (inactive) | 2.6
CC(CNc1ccc([N+](=O)[O-])cc1)NC(=O)c1ccccc1Br (stereo not given) | 1.65% (inactive) | 1
Cn1c2ccccc2c2cc(/C=C(\NC(=O)c3ccccc3)C(=O)NCC(=O)O)ccc21 | 3.05% (inactive) | 2.15
O=C(Nc1cccc2ncccc12)c1ccc(-c2ccc(Cl)cc2Cl)o1 | 4.55% (inactive) | 2.9
CCOC(=O)C1=C(CN2CCc3ccccc32)NC(=O)NC1c1cccc([N+](=O)[O-])c1 (stereo not given) | 12.3% (active) | 8.95
Cc1ccc(-n2nc3cc(C)c(NC(=O)c4cccnc4)cc3n2)cc1 | 5.4% (inactive) | 1.05
COc1cccc(NC(=S)NCc2ccccn2)c1 | 1.3% (inactive) | 1.3
COc1ccc(C(C(=O)NCc2ccccc2)n2c(=O)c(-c3ccccc3)nc3ccccc32)cc1 (stereo not given) | 29.1% (inactive) | 12.2
COc1ccc(C(=O)N(Cc2ccccc2)c2ccc(C)cc2)cc1S(=O)(=O)N1CCOCC1 | 1.9% (inactive) | 0.95
Cc1cc(C)c(S(=O)(=O)NCC2CCC(C(=O)NCc3ccc4c(c3)OCO4)CC2)c(C)c1 (stereo not given) | 3.7% (inactive) | 1.35
O=C(CN1C(=O)NC(Cc2c[nH]c3ccccc23)C1=O)Nc1ccccc1C(F)(F)F (stereo not given) | 1.7% (inactive) | 1.2
Nc1nc(Nc2ccccc2F)nc(NC2CCCCC2)c1[N+](=O)[O-] | 51.1% (inactive) | 25
Cc1ccc(C)c(S(=O)(=O)N2CCN(c3ncnc4sccc34)CC2)c1 | 5.55% (inactive) | 0
CC(=O)N1c2ccc(S(=O)(=O)N3CCCC(C(=O)Nc4cccc(F)c4)C3)cc2CC1C (stereo not given) | 1.45% (inactive) | 0.95
Cc1cc(C)n(C(=O)c2ccc(C)c(S(=O)(=O)N3CCOCC3)c2)n1 | 1.9% (inactive) | 1.8
Cn1c(CNC(=O)c2ccccc2F)nnc1SCc1ccc(F)cc1 | 2.7% (inactive) | 1.1
CN(C(=O)c1cccc([N+](=O)[O-])c1)c1ccccc1C(=O)NCc1ccccc1 | 1.65% (inactive) | 1.35
Cc1cccc(C)c1NC(=O)CCS(=O)(=O)c1cccc2nsnc12 | 2% (inactive) | 1.5
Cc1ccc2c(c1)c1ncn(Cc3ccc(F)cc3)c(=O)c1n2C | 2% (inactive) | 0.8
CCOc1ccc(C(=O)Nc2ccc(S(=O)(=O)NCC3CCCO3)cc2)cc1OCC (stereo not given) | 1.5% (inactive) | 1.2
COc1cc(/C=C2/SC(=S)N(Cc3ccccc3)C2=O)cc(OC)c1O | 2.8% (inactive) | 0.4
Cc1ccc(OS(=O)Nc2cccc3nccnc23)cc1 (stereo not given) | 1.6% (inactive) | 0.85
N#CC1=C(N)Oc2c(sc3ccccc23)C1c1ccco1 (stereo not given) | 50% (inactive) | 25

SMILES | differentiation response | double positive cells [%]
O=C(NC(=O)c1ccccc1)Nc1ccccc1O | 5.8% (inactive) | 0.95
O[C@H]1C[C@H](c2ccc(Cl)cc2)N(Cc2cccs2)C[C@@H]1n1cc(C2CC2)nn1 | 18.4% (active) | 13.1
O=C(Nc1cccc(-c2nc3ncccc3o2)c1)c1ccco1 | 1% (inactive) | 0.45
CNC[C@H]1Oc2c(NC(=O)C3CCCCC3)cccc2C(=O)N([C@H](C)CO)C[C@@H]1C | 4.4% (inactive) | 3.95
CCCCSc1nc2c(c(=O)n1CC)SC(C)C2 (stereo not given) | 1.7% (inactive) | 0.9
CCN(CC)C(=O)CSC(Nc1cccc(F)c1)=C(C#N)C#N | 13.7% (inactive) | 0.9
CCOC(=O)CC(=O)CSc1nc(-c2ccccc2)cc(-c2ccc(Cl)cc2)c1C#N | 1.35% (inactive) | 1.15
CC(C)CC(COCc1ccc(Cl)cc1)N1CCN(C(=O)c2ccc(C(F)(F)F)cc2)CCC1=O (stereo not given) | 2.15% (inactive) | 1.95
Nc1ccc2nc3c(=O)[nH]c(=S)[nH]c3nc2c1 | 11.7% (inactive) | 1.75
Cc1cc(C)c(-c2csc(NC(=O)CCCc3nc4ccccc4c(=O)[nH]3)n2)c(C)c1 | 3.35% (inactive) | 0
O=c1oc2ccccc2cc1-c1csc(Nc2ccc(O)cc2)n1 | 27.4% (inactive) | 12.5
CCN(CC)c1ccc(/C=N/NC(=O)CNC(=O)c2cccs2)cc1 | 1.55% (inactive) | 1.15
COc1cccc(NC(=O)[C@H](Cc2c[nH]c3ccccc23)NC(=O)[C@@H]2Cc3ccccc3CN2)c1 | 5% (active) | 4.8
COCCCn1c(=O)/c(=C/c2ccccc2OC(C)C)s/c1=C(\C#N)C(=O)Nc1ccc(C(=O)O)cc1 | 3.5% (inactive) | 1.7
O=C(Cn1cc(-c2nnnn2-c2ccc(Cl)cc2)c(=O)c2ccccc21)c1ccccc1 | 3.55% (inactive) | 2.6
CCOc1ccc(NC(=O)CSc2nc3c(c(=O)n2-c2ccccc2OC)SCC3)cc1 | 2.25% (inactive) | 1.4
COc1ccc2nc(N3CCN(C(=O)c4ccc([N+](=O)[O-])o4)CC3)sc2c1 | 3.05% (inactive) | 0
CCOC(=O)c1c(-c2ccc(C)cc2)csc1/N=C(\C)C1=C(O)c2ccccc2C1=O | 12.2% (inactive) | 3.3
CCc1c(C)sc(NC(=O)c2cccs2)c1C(N)=O | 7.25% (inactive) | 5.9
COC(=O)CN(c1cccc(C(C)=O)c1)S(C)(=O)=O | 2.05% (inactive) | 1.5
Cc1ccc2c(c1)C1C[N+](C)(CC(=O)c3ccccc3)CCC1N2C(=O)c1ccccc1Cl (stereo not given) | 4.1% (inactive) | 2.05
O=C(CCCN1C(=O)CCC1=O)Nc1ccc(Cl)c(C(F)(F)F)c1 | 1.55% (inactive) | 1.1
COc1ccccc1N1CCN(C(=O)c2cc(-c3ccc(Br)cc3)on2)CC1 | 1.9% (inactive) | 1.65
CC(C)(C)OC(=O)CNC(=O)c1[nH]cnc1C(=O)N[C@@H](Cc1ccccc1)C(=O)OCc1ccccc1 | 1.85% (inactive) | 1.95
CCN(CC)CC(=O)c1c[nH]c2ccc(OC)cc12 | 1.4% (inactive) | 0.9
CN1OC(COC(=O)c2ccc(Cl)cc2)CC1c1ccccc1 (stereo not given) | 1.05% (inactive) | 0.8
